# Data published in PubChem BioAssay (NCI).
# About 83,000 compounds went through this panel and 20% of them were active in at least one assay; those are over-represented in the sample as a whole.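 Compound tested at a single concentration for 48 hours in 96-well plates; a percent growth value below 10 was scored as active.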 Unmarked numbers belong to inactive results. Activity calls are given as the source filed them.
# Key:
# Assay in all cases: NCI-60 one-dose screen, 48 h (100 = growth as untreated, 0 = no growth, -100 = all killed)
# Conditions in all cases: 10 µM
# NCI-H23 lung = tested on: NCI-H23 lung
# NCI-H226 lung = tested on: NCI-H226 lung
# NCI-H322M lung = tested on: NCI-H322M lung
# HOP-62 NSCLC = tested on: HOP-62 NSCLC
# NCI-H460 lung = tested on: NCI-H460 lung
# HOP-92 NSCLC = tested on: HOP-92 NSCLC
# NCI-H522 lung = tested on: NCI-H522 lung
# A549/ATCC NSCLC = tested on: A549/ATCC NSCLC
# 786-0 renal = tested on: 786-0 renal
# COLO 205 colon = tested on: COLO 205 colon
# DU-145 prostate = tested on: DU-145 prostate
# K-562 leukemia = tested on: K-562 leukemia
# MALME-3M melanoma = tested on: MALME-3M melanoma
# MDA-MB-231 breast = tested on: MDA-MB-231 breast
# RXF 393 renal = tested on: RXF 393 renal
# SF-268 CNS = tested on: SF-268 CNS
# SF-295 CNS = tested on: SF-295 CNS
# SF-539 CNS = tested on: SF-539 CNS
# UACC-257 melanoma = tested on: UACC-257 melanoma
# M14 melanoma = tested on: M14 melanoma
Compound,growth (NCI-H23 lung),growth (NCI-H226 lung) [%],growth (NCI-H322M lung),growth (HOP-62 NSCLC) [%],growth (NCI-H460 lung) [%],growth (HOP-92 NSCLC),growth (NCI-H522 lung),growth (A549/ATCC NSCLC) [%],growth (786-0 renal) [%],growth (COLO 205 colon),growth (DU-145 prostate) [%],growth (K-562 leukemia),growth (MALME-3M melanoma),growth (MDA-MB-231 breast),growth (RXF 393 renal),growth (SF-268 CNS) [%],growth (SF-295 CNS) [%],growth (SF-539 CNS),growth (UACC-257 melanoma),growth (M14 melanoma)
Fc1cc(-c2ncc(-c3cc(F)c(F)c(F)c3)c(NC3CCCCCC3)n2)cc(F)c1F,102%,95.9,102%,122,102,88.8%,120%,85.6,98.3,115%,105,101%,140%,104%,96.1%,107,90.1,105%,87.6%,109%
COc1ccc(S(=O)(=O)Nc2ccc(OCc3nnc(-c4ccc(Cl)cc4)o3)c(F)c2)cc1,43.4%,59.8,80.2%,74.4,59.4,60.6%,43.4%,47.4,67.8,89.2%,76.7,43.2%,67.8%,54.6%,63.1%,59.9,43.8,70.5%,23.3%,78%
CCN(CC)CCn1c(=N)n(CC(O)c2ccc(Cl)c(Cl)c2)c2ccccc21 (stereo not given),91.2%,92.2,99.5%,85.3,104,58.1%,45%,89.6,79.9,18.5%,97,-0.392% (active),-35.6% (active),45.1%,76.3%,87.2,103,42.4%,-59.8% (active),-58.6% (active)
Cc1ccccc1[P+](Cc1ccccc1)(c1ccccc1)c1ccccc1,9.83% (active),39.5,42.3%,32.3,17.5,-21.8% (active),-15.8% (active),19.7,43.7,-56% (active),41,7.69% (active),-1.44% (active),40.7%,64.6%,33.9,11,35.4%,-26.7% (active),15.1%
O=C1CC[C@@H](C(=O)N[C@H]2CSSC[C@@H](C(=O)NCCc3ccccc3)NC(=O)[C@H](Cc3ccccc3)NC(=O)[C@@H]3CCCN3C(=O)[C@@H]3CCCN3C2=O)N1,92.7%,87.5,115%,55.1,101,94.6%,96.2%,86.2,99,119%,110,90.6%,110%,90.1%,103%,106,98.8,94.2%,99.1%,97.8%
CCc1c(C(=O)NCc2c(O)ccc3cccc(O)c23)[nH]c(C)c1C(C)=O,23.4%,52.7,69.5%,59,43.4,32.8%,11.4%,27.3,60.9,69.5%,55.1,16.8%,37.4%,48.3%,58.8%,31.1,11.8,56.3%,35%,30.9%
COc1cc(C2C=C(c3ccc(Cl)cc3)N=C3SC(C)=CN32)cc(OC)c1OC (stereo not given),93.8%,96.9,97.3%,109,102,95.2%,69.9%,83.8,89.5,109%,99.9,91.1%,88.7%,103%,92.6%,104,82.2,99.1%,101%,95%
CCCCCC(CCC)COC(=O)c1ccc(OC)cc1 (stereo not given),97.4%,88.6,101%,92.3,111,93.7%,90.7%,80.9,101,105%,109,105%,97.4%,109%,115%,106,102,96.9%,90.8%,101%
CC(C)c1ncc(CO)n1Cc1c(Cl)cccc1Cl,110%,94.3,99.7%,103,103,93.6%,94.4%,102,104,89.6%,106,92.3%,103%,115%,95.8%,96.5,96.1,98.7%,106%,109%
Nc1ncncc1-c1ccc(F)cc1,108%,108,108%,105,110,95.9%,119%,106,104,114%,115,109%,112%,127%,109%,112,100,95.6%,118%,107%
CCCc1ccnc(NS(=O)(=O)c2ccc(N)cc2)n1,62.8%,79.2,103%,105,95.4,93.1%,56.6%,79.3,90.3,37.8%,117,54.7%,67.1%,81.9%,102%,95.6,95.9,71.8%,43.4%,95.8%
CC1=CSC2=NC(c3ccc(Cl)c(Cl)c3)=CC(c3ccc(Cl)cc3)N12 (stereo not given),32.3%,38.1,-4.79% (active),30.9,53.7,-42.1% (active),-20.7% (active),51.1,22.3,104%,20.5,17%,-22.7% (active),-44% (active),-47.7% (active),14.7,99.6,-46.7% (active),18.7%,0.183% (active)
O=C(/C=C/c1ccc(Cl)cc1)c1ccc(Br)cc1,94.6%,108,91.2%,97.2,109,111%,82.6%,102,81.1,110%,101,97.5%,102%,102%,114%,102,95.9,94%,106%,100%
C[C@]12CC[C@H]3[C@@H](CC=C4C[C@@H](O)CC[C@@]43C)[C@@H]1CC[C@@H]2C(=O)C/C=N/O,86.6%,107,88.5%,76.8,97.9,54.9%,79.4%,89.5,90.8,101%,99.5,78.1%,84%,103%,96.2%,92.2,97.2,91.6%,99.5%,95.7%
O=C(COc1ccc(-c2nc3ccccc3[nH]2)cc1)N=Nc1c(O)[nH]c2ccccc12,106%,116,96.1%,105,97.8,79.8%,94%,106,96.8,92.4%,101,44.8%,80.9%,84.5%,107%,98.3,102,106%,110%,116%
